Among the data in PubChem BioAssay (Tox21) are Potency values, retold here.

A number with no mark means an inactive call. Records with an inconclusive call do not appear. Active and inactive are the calls of the source. Calls follow the shape of the dose curve; as a rule, active = well fitted curve in the direction sought with a large enough effect in the repeat runs; inconclusive = weak or mixed curves; inactive = no such curve, though single readings can be large; an effect the other way counts as inactive or inconclusive.

Test [1] is described as follows: Human pregnane X receptor (PXR) small molecule agonists, qHTS cell viability counter screen (AID 1346977). Also: nearly all actives have a fitted effect of over 50% in size. Summed up: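 After a 5hr pre-incubation, PXR-Luc HepG2 cells received compounds plus positive control in DMSO and were kept 24hr at 37C. Cell viability was quantified by fluorescence from CellTiter-Fluor added for the final hour.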
A short description of test [2]: Caspase-3/7 induction in HepG2 cells by small molecules, qHTS assay (AID 1346978). Also: nearly all actives have a fitted effect of over 15% in size. Summed up:
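Wild-type HepG2 cells, 2,000/well, settled 5 hr at 37 C and 5% CO2, then compound-treated for 17 hr; caspase-3/7 activity read by luminescent Caspase-Glo 3/7 after 30 min at room temperature.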

Test [3] can be described thus: Caspase-3/7 induction in CHO-K1 cells by small molecules, qHTS cell viability counter screen (AID 1346979). Also: nearly all actives have a fitted effect of over 35% in size. Summed up:
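Multiplexed with Caspase-Glo 3/7 in CHO-K1 cells, this counter screen added CellTiter-Fluor after 16hr of compound exposure and recorded fluorescence 1hr later.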

A short description of test [4]: Caspase-3/7 induction in CHO-K1 cells by small molecules, qHTS assay (AID 1346980). Also: nearly all actives have a fitted effect of over 15% in size. Summed up:
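Wild-type CHO-K1 cells exposed to compounds for 17hr at 37 C, 5% CO2. Caspase-3/7 activity then measured by Caspase-Glo 3/7 luminescence after 30min at room temperature.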
(In general: Quantitative high-throughput screening tests each substance at several concentrations.)

Test [5] in a line: Caspase-3/7 induction in HepG2 cells by small molecules, qHTS cell viability counter screen (AID 1346981). Also: series mostly up to about 92 µM; nearly all actives have a fitted effect of over 30% in size. Summed up: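 CellTiter-Fluor fluorescence measured viability in the same wells used for Caspase-Glo 3/7. HepG2 (wild type) at 2,000 cells/well were pre-incubated 5 hr, dosed, and given reagent at 16 hr, with 1 hr further at 37C.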
Test [6] concerns the target Nuclear receptor subfamily 1 group I member 2 (Homo sapiens) (UniProt O75469). Kind of test: Human pregnane X receptor (PXR) small molecule agonists, qHTS assay (AID 1346982). Also: nearly all actives have a fitted effect of over 35% in size. Also: potency is read from the fitted curve at half-maximal effect. Summed up:
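Agonist mode: luminescence from ONE-Glo after 24 h compound exposure at 37C in HepG2 cells carrying hPXR-responsive CYP3A4 luciferase, plated in charcoal-stripped serum medium 5 h beforehand.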

The target in test [7] is Cytochrome P450 2C19 (Homo sapiens) (UniProt P33261). Kind of test: Cytochrome P450 Family 2 Subfamily C Member 19 (CYP2C19) small molecule antagonists: luciferase reporter qHTS assay (AID 1671197). Also: nearly all actives have a fitted effect of over 65% in size. Also: potency is read from the fitted curve at half-maximal effect. The method, boiled down:
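P450-Glo CYP2C19 screening system; proluciferin substrate; DMSO compound stocks; 10 min RT preincubation; NADPH regeneration, 1 h at 37C; luciferin detection reagent, 20 min RT; luminescence as RLU.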
Background: Reporter assays use an easily measured gene product as a stand-in for the process of interest.

Test [8] addresses Cytochrome P450 2C9 (Homo sapiens) (UniProt P11712). Put plainly: Cytochrome P450 Family 2 Subfamily C Member 9 (CYP2C9) small molecule antagonists: luciferase reporter qHTS assay (AID 1671198). Also: nearly all actives have a fitted effect of over 50% in size. Also: potency is read from the fitted curve at half-maximal effect. Summed up:
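P450-Glo proluciferin substrate with CYP2C9 enzyme; 10 min RT preincubation, then NADPH regeneration 1 h at 37C; luciferin detection reagent 20 min RT, luminescence in relative luminescence units.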

Test [9] concerns the target Cytochrome P450 1A2 (Homo sapiens) (UniProt P05177). Put plainly: Cytochrome P450 Family 1 Subfamily A Member 2 (CYP1A2) small molecule antagonists: luciferase reporter qHTS assay (AID 1671199). Also: nearly all actives have a fitted effect of over 50% in size. Also: potency is read from the fitted curve at half-maximal effect. The method, boiled down: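 Luminescence from luciferin formed by CYP1A2 from a proluciferin substrate, read 20 min after detection reagent. Compound was pre-incubated 10 min with enzyme-substrate, and reaction started with NADPH regeneration solution for 1 h at room temperature; furafylline control.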

Test [10] deals with Voltage-gated inwardly rectifying potassium channel KCNH2 (Homo sapiens) (UniProt Q12809). Put plainly: Human Ether-a-go-go-Related Gene (hERG) channel small molecule antagonists: fluorescence cell-based qHTS assay (AID 1671200).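 Also: hERG-expressing U2OS cells given a thallium stimulus after FluxOR II dye loading; series mostly up to about 77 µM; nearly all actives have a fitted effect of over 50% in size.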 The method, boiled down:
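Cell line hERG-U2OS; dye FluxOR II, 1 h RT dark; Tl+ stimulus; ex 480/em 540 nm, read each second for 2 min.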
(Block of hERG is tested as a sign of cardiac risk.)

In test [11] the target is Cytochrome P450 3A4 (Homo sapiens) (UniProt P08684). Put plainly: Cytochrome P450 Family 3 Subfamily A Member 4 (CYP3A4) small molecule antagonists: luciferase reporter qHTS assay (AID 1671201). Also: nearly all actives have a fitted effect of over 50% in size. Also: potency is read from the fitted curve at half-maximal effect. The method, boiled down: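 Room-temperature assay throughout: 10 min compound–enzyme/substrate preincubation, 1 h reaction after NADPH regeneration solution, 20 min detection. Luciferin formed from proluciferin substrate is quantified by luminescence.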

The target of test [12] is Cytochrome P450 2D6 (Homo sapiens) (UniProt P10635). Put plainly: Cytochrome P450 Family 2 Subfamily D Member 6 (CYP2D6) small molecule antagonists: luciferase reporter qHTS assay (AID 1671196). The method, boiled down: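 CYP2D6 activity was followed as luminescence from its luciferin product after a 1 h NADPH-driven reaction at room temperature. Enzyme-substrate mix and compound were pre-incubated for 10 min, and the signal was read 20 min after adding detection reagent.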
Sequence of Cytochrome P450 2D6 (Homo sapiens) (P10635 whole entry, looked up): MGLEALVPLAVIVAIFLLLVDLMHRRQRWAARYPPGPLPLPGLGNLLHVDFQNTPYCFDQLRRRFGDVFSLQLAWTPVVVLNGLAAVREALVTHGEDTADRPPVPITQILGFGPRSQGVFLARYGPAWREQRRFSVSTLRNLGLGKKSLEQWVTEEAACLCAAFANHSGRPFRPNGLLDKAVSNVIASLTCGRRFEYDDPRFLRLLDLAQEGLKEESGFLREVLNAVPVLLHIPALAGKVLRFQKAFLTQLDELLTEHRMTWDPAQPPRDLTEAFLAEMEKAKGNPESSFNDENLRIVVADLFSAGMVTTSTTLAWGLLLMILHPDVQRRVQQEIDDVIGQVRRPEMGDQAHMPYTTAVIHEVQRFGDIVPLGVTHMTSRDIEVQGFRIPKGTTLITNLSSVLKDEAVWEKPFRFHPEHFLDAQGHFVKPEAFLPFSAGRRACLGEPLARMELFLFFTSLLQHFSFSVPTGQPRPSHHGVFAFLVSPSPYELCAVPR

Sequence of Voltage-gated inwardly rectifying potassium channel KCNH2 (Homo sapiens) (Q12809 whole entry, looked up): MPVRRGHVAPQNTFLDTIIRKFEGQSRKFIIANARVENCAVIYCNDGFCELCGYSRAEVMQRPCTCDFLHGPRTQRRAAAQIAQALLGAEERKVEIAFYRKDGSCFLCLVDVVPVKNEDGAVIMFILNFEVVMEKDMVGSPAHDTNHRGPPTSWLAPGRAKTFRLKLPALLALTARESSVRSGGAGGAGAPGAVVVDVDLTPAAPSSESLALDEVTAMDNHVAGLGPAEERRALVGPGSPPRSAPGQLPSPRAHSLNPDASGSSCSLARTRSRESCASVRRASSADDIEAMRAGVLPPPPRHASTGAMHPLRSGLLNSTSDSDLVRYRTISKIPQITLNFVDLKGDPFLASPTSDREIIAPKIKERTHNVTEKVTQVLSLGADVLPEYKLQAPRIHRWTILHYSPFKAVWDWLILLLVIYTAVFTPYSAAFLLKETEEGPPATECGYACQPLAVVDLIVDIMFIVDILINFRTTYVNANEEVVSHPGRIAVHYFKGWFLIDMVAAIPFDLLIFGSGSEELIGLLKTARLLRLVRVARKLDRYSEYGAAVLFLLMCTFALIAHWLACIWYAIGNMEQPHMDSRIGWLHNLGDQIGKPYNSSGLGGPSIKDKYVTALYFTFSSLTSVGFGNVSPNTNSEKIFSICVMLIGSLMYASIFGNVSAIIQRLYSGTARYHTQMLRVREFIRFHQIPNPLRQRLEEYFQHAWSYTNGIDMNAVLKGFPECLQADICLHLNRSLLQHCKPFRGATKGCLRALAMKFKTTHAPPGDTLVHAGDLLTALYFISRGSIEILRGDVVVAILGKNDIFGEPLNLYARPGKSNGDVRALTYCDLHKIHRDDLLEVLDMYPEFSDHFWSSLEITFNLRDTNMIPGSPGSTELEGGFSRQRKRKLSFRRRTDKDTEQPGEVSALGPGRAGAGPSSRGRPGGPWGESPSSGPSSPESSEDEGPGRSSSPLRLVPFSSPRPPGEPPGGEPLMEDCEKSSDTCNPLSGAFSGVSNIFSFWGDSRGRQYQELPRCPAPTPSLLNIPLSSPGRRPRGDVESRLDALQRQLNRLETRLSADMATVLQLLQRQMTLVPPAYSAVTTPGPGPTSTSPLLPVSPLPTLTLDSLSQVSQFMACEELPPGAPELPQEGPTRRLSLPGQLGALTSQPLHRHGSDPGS
Sequence of Cytochrome P450 2C19 (Homo sapiens) (P33261 whole entry, looked up): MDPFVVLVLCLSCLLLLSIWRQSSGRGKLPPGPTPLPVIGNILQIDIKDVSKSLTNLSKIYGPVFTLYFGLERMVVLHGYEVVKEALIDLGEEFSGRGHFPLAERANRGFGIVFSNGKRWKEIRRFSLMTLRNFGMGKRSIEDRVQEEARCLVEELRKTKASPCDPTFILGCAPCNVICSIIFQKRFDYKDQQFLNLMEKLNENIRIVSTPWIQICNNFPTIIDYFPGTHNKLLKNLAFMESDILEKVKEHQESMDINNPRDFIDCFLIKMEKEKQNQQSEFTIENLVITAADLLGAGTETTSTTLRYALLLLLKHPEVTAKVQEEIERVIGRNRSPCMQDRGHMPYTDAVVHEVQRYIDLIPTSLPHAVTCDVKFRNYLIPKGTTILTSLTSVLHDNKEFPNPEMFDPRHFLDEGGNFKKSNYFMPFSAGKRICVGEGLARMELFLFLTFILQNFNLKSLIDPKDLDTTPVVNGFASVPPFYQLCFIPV
Sequence of Cytochrome P450 1A2 (Homo sapiens) (P05177 whole entry, looked up): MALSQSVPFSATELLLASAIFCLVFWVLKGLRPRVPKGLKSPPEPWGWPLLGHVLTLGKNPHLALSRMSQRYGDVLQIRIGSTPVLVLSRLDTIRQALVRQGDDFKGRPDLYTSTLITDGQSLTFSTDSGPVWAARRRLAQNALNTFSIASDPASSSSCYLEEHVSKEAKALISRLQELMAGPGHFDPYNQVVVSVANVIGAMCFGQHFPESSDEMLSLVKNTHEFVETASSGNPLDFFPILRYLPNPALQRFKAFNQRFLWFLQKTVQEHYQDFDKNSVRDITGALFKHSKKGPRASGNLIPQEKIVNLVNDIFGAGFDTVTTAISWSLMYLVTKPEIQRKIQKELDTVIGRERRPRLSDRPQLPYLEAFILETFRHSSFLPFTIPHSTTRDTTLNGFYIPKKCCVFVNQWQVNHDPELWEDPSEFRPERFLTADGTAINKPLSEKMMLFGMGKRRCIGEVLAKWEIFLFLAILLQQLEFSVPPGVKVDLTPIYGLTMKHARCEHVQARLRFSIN
Sequence of Nuclear receptor subfamily 1 group I member 2 (Homo sapiens) (O75469 whole entry, looked up): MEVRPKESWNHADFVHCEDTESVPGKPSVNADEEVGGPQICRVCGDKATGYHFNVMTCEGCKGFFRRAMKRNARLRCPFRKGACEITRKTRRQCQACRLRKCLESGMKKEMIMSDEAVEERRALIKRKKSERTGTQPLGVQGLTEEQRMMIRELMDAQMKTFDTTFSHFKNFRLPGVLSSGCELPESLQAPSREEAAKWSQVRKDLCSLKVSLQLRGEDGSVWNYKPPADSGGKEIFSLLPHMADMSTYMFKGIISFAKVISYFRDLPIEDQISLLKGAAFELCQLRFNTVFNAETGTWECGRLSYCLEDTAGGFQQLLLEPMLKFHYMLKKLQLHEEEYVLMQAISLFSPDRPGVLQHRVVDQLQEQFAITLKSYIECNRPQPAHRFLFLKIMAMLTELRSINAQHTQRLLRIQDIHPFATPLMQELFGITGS
Sequence of Cytochrome P450 2C9 (Homo sapiens) (P11712 whole entry, looked up): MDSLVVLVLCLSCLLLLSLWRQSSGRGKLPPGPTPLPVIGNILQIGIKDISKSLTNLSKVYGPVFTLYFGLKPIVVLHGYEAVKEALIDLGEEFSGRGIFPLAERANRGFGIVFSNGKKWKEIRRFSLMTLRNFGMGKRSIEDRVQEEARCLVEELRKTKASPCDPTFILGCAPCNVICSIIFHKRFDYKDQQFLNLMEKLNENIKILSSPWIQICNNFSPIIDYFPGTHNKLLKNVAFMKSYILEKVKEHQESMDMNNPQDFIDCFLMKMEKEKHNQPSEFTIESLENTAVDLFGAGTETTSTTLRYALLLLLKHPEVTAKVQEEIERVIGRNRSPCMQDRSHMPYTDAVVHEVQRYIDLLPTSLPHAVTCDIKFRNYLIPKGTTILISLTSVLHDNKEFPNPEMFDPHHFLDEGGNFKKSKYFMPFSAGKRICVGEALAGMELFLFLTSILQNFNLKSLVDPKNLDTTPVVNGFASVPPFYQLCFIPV
Sequence of Cytochrome P450 3A4 (Homo sapiens) (P08684 whole entry, looked up): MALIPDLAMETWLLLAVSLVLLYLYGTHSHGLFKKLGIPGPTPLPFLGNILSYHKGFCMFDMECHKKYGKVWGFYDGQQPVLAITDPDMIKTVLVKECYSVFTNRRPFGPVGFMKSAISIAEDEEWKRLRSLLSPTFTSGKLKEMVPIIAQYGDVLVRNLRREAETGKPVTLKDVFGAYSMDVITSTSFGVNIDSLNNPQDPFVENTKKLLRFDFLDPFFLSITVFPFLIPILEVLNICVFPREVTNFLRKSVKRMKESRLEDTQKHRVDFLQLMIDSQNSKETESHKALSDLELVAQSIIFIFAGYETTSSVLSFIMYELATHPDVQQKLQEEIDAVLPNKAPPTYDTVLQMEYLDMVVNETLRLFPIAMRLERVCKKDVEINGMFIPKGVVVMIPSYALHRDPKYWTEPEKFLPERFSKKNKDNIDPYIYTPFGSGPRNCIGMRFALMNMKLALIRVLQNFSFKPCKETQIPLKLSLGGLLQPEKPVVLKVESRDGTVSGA

Consider `O=C1C=CCCC1`, for which the Potency entry in test [1], in [2], in [3], in [4], in test [5] and in [6] was “inactive” each time. Also, the Potency result in test [7], in [8], in [9], in test [10] and in [11] was “inactive” in each case.
For `OCCCO`, the Potency result in [1], in [2], in test [3], in [4], in [5] and in test [6] was “inactive” in each case. Moreover, the Potency entry in [7], in test [8], in [9] and in test [11] was “inactive” each time.
For the compound `O=C(O)c1ccc2cc(O)ccc2c1`, the Potency entry in test [1], in [2], in test [3], in test [4], in test [5] and in test [6] was “inactive” in each case. Also, the Potency entry in test [9], in [10] and in test [11] was “inactive” throughout.
On to `Cc1ccccc1CCO`, for which the Potency result in test [1], in [2], in test [3], in [4], in [5] and in test [6] was “inactive” each time. Also, the Potency entry in test [7], in [9], in test [10] and in [11] was “inactive” each time.
Consider `C=CC(C)(O)CC/C=C(/C)CCC=C(C)C` (stereo not given), for which the Potency entry in test [1], in test [2], in test [3], in test [4], in [5] and in test [10] was “inactive” each time. Besides, the figures for the Potency in test [6], in [7] and in [8] were 54.5 µM (active), 10 µM (active) and 31.7 µM (active), respectively.
As for `CC(C)=CCCC(C)C=O` (stereo not given), the Potency result in test [1], in test [2], in [3], in [4], in [5] and in test [6] was “inactive” each time. The Potency entry in test [12], in test [9] and in test [10] was “inactive” each time. The Potency in test [11] is 35.6 µM (active).
Turning to `CCCCOc1ccc(N)cc1`, the Potency result in test [1], in test [2], in test [3], in test [4], in [5] and in [10] was “inactive” in each case. In addition, the figures for the Potency in test [6], in [7] and in test [8] were 54.5 µM (active), 28.3 µM (active) and 39.9 µM (active), respectively.
With `O=C(O)CNc1ccccc1`, the Potency result in test [1], in test [2], in test [3], in test [4], in [5] and in test [6] was “inactive” each time. Further, the Potency entry in test [7] and in test [11] was “inactive” in each case.
Regarding `O=C(O)c1cc(C(=O)O)c(C(=O)O)cc1C(=O)O`, the Potency result in test [1], in test [2], in [3], in test [4], in [5] and in test [6] was “inactive” throughout. The Potency result in test [7], in test [8], in test [9] and in test [11] was “inactive” each time.
In the case of `N#C[C@@H]1CC(F)(F)CN1C(=O)CNC1CC2CCC(C1)N2c1ncccn1` (stereo not given in full), the Potency result in [1], in [2], in [3], in test [4], in test [5] and in [6] was “inactive” each time. The Potency result in [9] is “inactive”. The Potency was 71 µM (active) in test [7] and 35.6 µM (active) in [8].
As to `O=S(=O)(O)c1cc(Cl)c(Cl)cc1Cl`, the Potency result in test [1], in test [2], in test [3], in [4], in [5] and in [6] was “inactive” each time. Further, the Potency result in test [7], in [10] and in [11] was “inactive” in each case. Besides, the Potency in test [8] is 31.7 µM (active).
As to `FC(F)(Cl)C(F)(Cl)Cl`, the Potency entry in [1], in test [2], in [3], in test [4], in [5] and in test [6] was “inactive” in each case. The Potency entry in test [7], in [10] and in [11] was “inactive” each time.
Consider `O=C(OCCOCCOCCOC(=O)c1ccccc1)c1ccccc1`, for which the Potency entry in [1], in [2], in [3], in test [4], in [5] and in test [10] was “inactive” each time. Further, the Potency was 27.3 µM (active) in test [6], 20 µM (active) in test [7] and 17.8 µM (active) in [9].
For the compound `O=C(N[C@@H](Cc1ccccc1)[C@@H](O)C(=O)N1C[C@@H](O)[C@@H](O)C1)c1cc2cc(Cl)ccc2[nH]1`, the Potency result in [1], in [2], in [3], in test [4], in test [5] and in [6] was “inactive” throughout. The Potency result in test [10] is “inactive”. For the same compound, the figures for the Potency in [7], in test [8] and in test [9] were 39.9 µM (active), 35.6 µM (active) and 28.3 µM (active), respectively.
For `O=c1c2ccccc2oc2ccccc12`, the Potency result in test [1], in test [2], in [3], in test [4], in [5] and in [6] was “inactive” throughout. The Potency result in [10] and in [11] was “inactive” in each case. The Potency in [7] was 28.3 µM (active); in [8] it was 39.9 µM (active); in test [9], 0.564 µM (active).
On to `CC(C)Cc1nccs1`, for which the Potency entry in test [1], in test [2], in test [3], in [4], in [5] and in test [6] was “inactive” in each case. Moreover, the Potency entry in test [10] was “inactive”. Besides, in test [7], the Potency is 40.7 µM (active).
`OCC(O)c1ccccc1` (stereo not given): the Potency entry in test [1], in test [2], in test [3], in test [4], in [5] and in test [6] was “inactive” each time. Further, the Potency entry in test [7] and in [10] was “inactive” in each case.
